From ChEMBL document CHEMBL3988442, “University of Dundee, Small-Polar-MMV Screening Library” (2021) come the findings set out here.

The target in the assay is Chromo domain-containing protein 1 (Saccharomyces cerevisiae (strain ATCC 204508 / S288c) (Baker's yeast)) (UniProt P32657). In words: ScCHD-1 Enzyme Inhibition Assay. It is filed as functional. Further details: scale not given: in the data most compounds retested in dose-response had high values. The settings on record: 30 µM.
Chain of Chromo domain-containing protein 1 (Saccharomyces cerevisiae (strain ATCC 204508 / S288c) (Baker's yeast)) (P32657 whole entry, the tested form may be a part): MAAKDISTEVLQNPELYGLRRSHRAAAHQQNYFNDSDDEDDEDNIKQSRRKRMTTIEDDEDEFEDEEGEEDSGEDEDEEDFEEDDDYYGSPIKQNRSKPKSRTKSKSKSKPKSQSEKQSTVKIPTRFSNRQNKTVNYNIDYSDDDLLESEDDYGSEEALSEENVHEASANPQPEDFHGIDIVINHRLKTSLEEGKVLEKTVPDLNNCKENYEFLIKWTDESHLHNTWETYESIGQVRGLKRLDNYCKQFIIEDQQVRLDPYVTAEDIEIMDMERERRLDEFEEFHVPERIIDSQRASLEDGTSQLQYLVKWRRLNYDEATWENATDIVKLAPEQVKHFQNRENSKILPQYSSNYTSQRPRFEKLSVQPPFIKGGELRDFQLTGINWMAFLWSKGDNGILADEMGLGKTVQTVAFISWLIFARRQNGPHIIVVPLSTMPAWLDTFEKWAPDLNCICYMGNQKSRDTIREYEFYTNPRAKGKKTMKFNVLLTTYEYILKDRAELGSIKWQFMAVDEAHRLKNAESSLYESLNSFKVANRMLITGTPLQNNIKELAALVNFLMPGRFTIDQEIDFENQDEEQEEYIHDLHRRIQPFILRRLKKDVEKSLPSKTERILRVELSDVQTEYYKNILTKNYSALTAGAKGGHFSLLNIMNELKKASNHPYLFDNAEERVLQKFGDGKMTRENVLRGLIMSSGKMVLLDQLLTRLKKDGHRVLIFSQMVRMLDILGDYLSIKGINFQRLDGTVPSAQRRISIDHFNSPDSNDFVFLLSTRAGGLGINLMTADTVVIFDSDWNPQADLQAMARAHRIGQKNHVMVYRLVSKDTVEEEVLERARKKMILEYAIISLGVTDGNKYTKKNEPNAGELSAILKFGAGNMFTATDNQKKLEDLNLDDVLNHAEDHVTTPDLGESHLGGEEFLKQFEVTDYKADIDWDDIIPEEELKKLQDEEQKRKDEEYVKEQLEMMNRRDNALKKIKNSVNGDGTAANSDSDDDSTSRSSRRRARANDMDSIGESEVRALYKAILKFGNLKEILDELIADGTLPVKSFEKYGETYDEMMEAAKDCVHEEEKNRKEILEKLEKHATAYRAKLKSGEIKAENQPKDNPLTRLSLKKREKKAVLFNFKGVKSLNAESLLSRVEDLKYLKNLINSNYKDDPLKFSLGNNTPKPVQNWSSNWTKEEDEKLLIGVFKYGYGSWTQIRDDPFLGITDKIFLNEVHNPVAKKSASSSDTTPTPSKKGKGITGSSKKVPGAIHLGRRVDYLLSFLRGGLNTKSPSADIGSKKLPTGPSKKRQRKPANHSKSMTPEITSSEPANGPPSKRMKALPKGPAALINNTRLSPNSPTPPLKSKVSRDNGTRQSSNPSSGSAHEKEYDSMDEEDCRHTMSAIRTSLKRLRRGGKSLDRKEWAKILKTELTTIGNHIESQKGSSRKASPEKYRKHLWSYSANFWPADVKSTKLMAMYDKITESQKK
In the case of `CN(CCO)Cc1nnc(C2CCN(C(=O)c3cccnc3)CC2)n1C`, the Percent Effect was -7.14%. In the case of `CN(C)C(=O)NC1COC2(CCN(C(=O)Nc3ccccc3)CC2)C1` (stereo not given), the Percent Effect amounted to 2.03%. As to `Cc1cc(C)c(CNC(=O)NCC(O)COc2ccccc2)c(=O)[nH]1` (stereo not given), the Percent Effect is -2.07%.

Consider `CCc1cnc2c(c1NCc1ccncc1)c(=O)n(C)c(=O)n2C`, for which the Percent Effect is -4.37%.

Consider `c1cc(C2CCCN2Cc2nnnn2C2CC2)cs1` (stereo not given), for which the Percent Effect is 2.21%.

Take `O=C(CC1CC1)N1CCn2cc(Cn3cncn3)nc2C1`: the Percent Effect is -6.64%. Take `CN1CCN(Cc2cn3c(n2)CN(C(=O)N2CCOCC2)CC3)CC1`: the Percent Effect was 0.336%. Regarding `CC(C)c1nc(C(=O)N2CCCC(n3cncn3)C2)c[nH]1` (stereo not given), the Percent Effect is -17%. In the case of `CC(C)Cc1cc(C(=O)NCc2nnc[nH]2)[nH]n1` it was -1.14%. As for `Cn1c(C(F)(F)F)nn(CCNC(=O)CSCc2ccccc2)c1=O`, the Percent Effect is -4.6%. For `O=C(NCCn1ccc(-c2ccncc2)n1)c1ccncc1` the value was -2.37%.

With `CCn1cc(N)c(C(=O)NCc2cnn(C)c2)n1`, the Percent Effect was 1.02%. Consider `COc1c(CNCc2ccnc(N3CCCC3)c2)c(C)nn1C`, for which the Percent Effect was -7.79%.

Consider `COCCn1cc(C(=O)N2CCCC2c2cc(C)no2)ccc1=O` (stereo not given), for which the Percent Effect was -3.51%. In the case of `CC(C)C(=O)NCCCn1ncc2c(Cl)cccc21` it was -3.62%; in that of `Cc1c[nH]c(CN(C)C(=O)c2cccc(CCC(C)(C)O)c2)n1`, -3.88%; in that of `CC(O)CC(C)(C)CNC(=O)NCc1cccc(-n2ccnc2)c1` (stereo not given), 4.12%. Turning to `CN(C)C(C)(C)CNC(=O)C(C)(C)c1ccccc1F`, the Percent Effect worked out at 105%. In the case of `Cc1cnn(CC2CCCN2C(=O)c2cc3ccccc3[nH]2)c1` (stereo not given) it was -12.1%. For the compound `Cc1ccc(C(=O)N2CCN(S(C)(=O)=O)CC2)cc1N1CCNC1=O`, the Percent Effect is -6.07%.
